Records with an inconclusive call do not appear. Unmarked numbers belong to inactive results. Calls come from the whole dose curve; as a rule, active = well fitted inhibition curve with a large enough effect; inconclusive = small, poorly fitted or top-dose-only effect; inactive = flat fitted curve, though single readings scatter.
The compounds below were run against Voltage-gated inwardly rectifying potassium channel KCNH2 (Homo sapiens) (UniProt Q12809) (assay: qHTS Assay for Small Molecule Inhibitors of the Human hERG Channel Activity (AID 588834;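 note: top concentration of the series differs between compounds; lower thallium flux fluorescence means stronger hERG block; nearly all actives have a fitted effect of over 50% in size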)). Conditions: U2OS BacMam hERG, FluxOR thallium flux fluorescence; series mostly up to 92.2 µM; activity change, negative = inhibition: at the top concentration.
Sequence of Voltage-gated inwardly rectifying potassium channel KCNH2 (Homo sapiens) (Q12809 whole entry, looked up): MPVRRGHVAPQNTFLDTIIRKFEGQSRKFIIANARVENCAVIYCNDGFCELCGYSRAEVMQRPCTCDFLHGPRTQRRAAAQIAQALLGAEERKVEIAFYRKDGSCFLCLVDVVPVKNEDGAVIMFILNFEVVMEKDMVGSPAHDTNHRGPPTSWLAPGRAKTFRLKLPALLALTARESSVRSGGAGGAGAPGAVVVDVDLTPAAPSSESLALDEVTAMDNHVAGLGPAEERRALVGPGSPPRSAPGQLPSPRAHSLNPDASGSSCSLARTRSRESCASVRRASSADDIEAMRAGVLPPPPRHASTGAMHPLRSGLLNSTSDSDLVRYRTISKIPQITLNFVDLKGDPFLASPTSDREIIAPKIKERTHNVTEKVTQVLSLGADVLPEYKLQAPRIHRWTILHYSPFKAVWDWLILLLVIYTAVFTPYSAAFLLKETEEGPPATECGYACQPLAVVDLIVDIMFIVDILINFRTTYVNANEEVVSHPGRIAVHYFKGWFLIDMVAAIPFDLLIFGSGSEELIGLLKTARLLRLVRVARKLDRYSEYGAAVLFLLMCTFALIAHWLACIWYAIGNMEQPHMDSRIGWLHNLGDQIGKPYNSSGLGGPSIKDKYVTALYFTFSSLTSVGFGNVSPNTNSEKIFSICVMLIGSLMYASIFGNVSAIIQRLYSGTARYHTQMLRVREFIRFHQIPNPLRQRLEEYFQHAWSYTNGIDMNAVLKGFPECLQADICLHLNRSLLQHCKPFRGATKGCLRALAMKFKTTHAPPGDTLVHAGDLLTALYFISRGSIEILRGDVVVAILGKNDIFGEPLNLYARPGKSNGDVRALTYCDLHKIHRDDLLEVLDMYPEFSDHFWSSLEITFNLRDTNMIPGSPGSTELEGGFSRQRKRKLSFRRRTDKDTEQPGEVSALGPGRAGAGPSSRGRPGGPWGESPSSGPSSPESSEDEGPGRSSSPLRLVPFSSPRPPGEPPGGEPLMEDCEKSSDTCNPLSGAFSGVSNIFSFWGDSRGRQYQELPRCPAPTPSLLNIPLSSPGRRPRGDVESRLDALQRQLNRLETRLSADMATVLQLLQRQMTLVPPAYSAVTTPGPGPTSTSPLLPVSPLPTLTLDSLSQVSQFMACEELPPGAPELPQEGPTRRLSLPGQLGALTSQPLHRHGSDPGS
From the text: NIH Chemical Genomics Center [NCGC]
National Institutes of Environmental Health Sciences [NIEHS]
National Toxicology Program [NTP]
We have developed a 1536-well cell-based assay for quantitative high throughput screening (qHTS) to determine in vitro hERG channel blockage as a measure of cardio toxicity with small molecules. This particular assay uses the U2OS cell line which is derived from human osteosarcoma.
NCGC Assay Protocol Summary:
HERG assay (FluxORTM thallium flux assay) was initially developed by Invitrogen/Molecular Probes, and then miniaturized into 1536-well plate in a homogeneous format by NCGC. This assay measures the activity of potassium channel using thallium dye (FluxOR) flux as surrogate measurement for potassium into the cells with a FDSS-7000 kinetic plate reader (Hamamatsu Corp., Hamamatsu City, Japan). The hERG ion channel is transduced into mammalian cells (U2OS) using a baculovirus (Bacmam) construct harboring the hERG K+ ion channel. So far we screened LOPAC1280 library (Sigma), the NTP collection of 1408 compounds, and the NCGC Pharmaceutical Collection (NPC), in which many well defined HERG blockers are present. The rank order potencies of many of these compounds are similar to that of other HERG assays (membrane potential, Rb+ flux, patch clamp, etc). This quick and homogeneous assay is also found to be sensitive, specific, and robust.
Using the FluxORTM thallium flux assay, the activity of potassium channel using thallium dye (FluxOR) flux as surrogate measurement for potassium into the cells was measured in the U2OS cell line transduced with hERG K+ ion channel using a baculovirus (Bacmam) using Opti-MEM medium (Invitrogen) containing 2% fetal calf serum (FCS, HyCone) following loading buffer addition, compound treatment for around 10 minutes and finally adding stimulation buffer. The assay was performed in black clear Kalypsys 1536-well plates. In the screen, Astemizole was used as positive controls. Library compounds were measured for their ability to cause hERG channel blockage in the cell line, as reflected by a decrease in fluorescence intensity, in a concentration-dependent manner. […] AC50 values were determined from concentration-response data modeled with the standard Hill equation.
qHTS protocol for hERG-U2OS cellular assay
[Step] [Parameter] [Value] [Description]
1. Day 1: Replace medium in 70-80% confluent T225 flask with 2.5 mL of hERG-BacMam virus plus 12.5 mL of phosphate buffered saline (PBS) (corresponding roughly to a multiplicity of infection ratio of 100 virus particles/cell)
2. Incubation: 4 hrs @ room Temperature in Dark
3. Reagent; Remove virus; wash once with 25 ml DPBS
4. Reagent; 35 ml culture medium
5. Incubation; 37 °C overnight
6. Day2: Reagent; 3 uL; 2000 U2OS cells/well
7. Time; 4 hr; 37 °C incubation
8. Loading buffer; 1 uL; 0.7X;
9. Incubation: 1hr @ RT in Dark.
12. Time; 10min; 37 °C incubation
13. Read fluorescence Intensity on FDSS for 10 Sec with 1 sec interval
14. Reagent; 1 uL; stimulation buffer
15. Read fluorescence Intensity on FDSS for 2 min with 1 sec interval
16. Detection; Fluorescence Intensity; FDSS
`O=Cc1ccccc1Cl` was tested, and the “activity change, negative = inhibition” value was -0.592%.
For `O=C(O)c1ccc(Cl)cc1Cl`, the “activity change, negative = inhibition” value was -4.71%.
In the case of `Nc1cccc(N)c1`, the “activity change, negative = inhibition” value is reported as 0.615%.
In the case of `Cc1ccc2nc(-c3ccc(N)cc3)sc2c1S(=O)(=O)O`, the “activity change, negative = inhibition” value is reported as 6.55%.
`CCC(C)O` (stereo not given) was tested, and the “activity change, negative = inhibition” value was 4.43%.
`C=CCCCCCC` was tested, and the “activity change, negative = inhibition” value was 2.79%.
For `Nc1ccccc1S(=O)(=O)O`, the “activity change, negative = inhibition” value was 17.1%.
For `Cc1cccc2ccccc12`, the “activity change, negative = inhibition” value was -18.3%.
In the case of `O=C(O)c1cccc([N+](=O)[O-])c1`, the “activity change, negative = inhibition” value is reported as -0.469%.
For `CC=C(Cl)Cl`, the “activity change, negative = inhibition” value was 4.34%.
For `CC(C)=C1CCC(C)CC1=O` (stereo not given), the “activity change, negative = inhibition” value was 2.71%.
With `CC(=O)CCc1ccccc1` the “activity change, negative = inhibition” value was 2.96%.
In the case of `O=P(O)(OCc1ccccc1)OCc1ccccc1`, the “activity change, negative = inhibition” value is reported as 12.5%.
In the case of `Cc1ccc(Br)cc1`, the “activity change, negative = inhibition” value is reported as 4.56%.
`BrC/C=C/CBr` was tested, and the “activity change, negative = inhibition” value was 1.01%.
With `COC(=O)CCC(=O)OC` the “activity change, negative = inhibition” value was -4.23%.
`Cc1ccc(C)c([N+](=O)[O-])c1` was tested, and the “activity change, negative = inhibition” value was 4.89%.
For `O=C(O)CNC(=O)c1ccc(CO)o1`, the “activity change, negative = inhibition” value was 3.67%.
For `C=CCCC`, the “activity change, negative = inhibition” value was 5.59%.
With `CCN(CC)c1cccc(O)c1` the “activity change, negative = inhibition” value was -1.73%.
In the case of `CCCCC(C=O)CC` (stereo not given), the “activity change, negative = inhibition” value is reported as 11.9%.
`NC(=S)NNC(N)=S` was tested, and the “activity change, negative = inhibition” value was 22.2%.
`C=CC(=O)NC(C)C` was tested, and the “activity change, negative = inhibition” value was 0.727%.
With `C1CCC2OC2C1` (stereo not given) the “activity change, negative = inhibition” value was 1.24%.
`CCOc1cccc(N)c1` was tested, and the “activity change, negative = inhibition” value was 0.0804%.
For `Cc1ccc(C(C)(C)C)cc1`, the “activity change, negative = inhibition” value was -4.72%.
With `CC(=O)Nc1cccc(N)c1` the “activity change, negative = inhibition” value was -4.84%.
With `Cc1cscn1` the “activity change, negative = inhibition” value was 1.36%.
In the case of `CCc1ccccc1`, the “activity change, negative = inhibition” value is reported as 0.283%.
In the case of `COCCOC(=O)c1ccccc1C(=O)OCCOC`, the “activity change, negative = inhibition” value is reported as -0.234%.
In the case of `C[C@@H]1CC2(OC[C@]3(C)O[C@H]23)O[C@H]2C[C@@]3(C)[C@@H]4CC[C@H]5C(C)(C)C(O[C@@H]6OC[C@@H](O)[C@H](O)[C@H]6O)CC[C@@]56C[C@@]46CC[C@]3(C)[C@@H]12` (stereo not given in full), the “activity change, negative = inhibition” value is reported as -2.56%.
For `Cc1ccc(CO)cc1`, the “activity change, negative = inhibition” value was -1.45%.
For `O=C(O)c1ccccc1[N+](=O)[O-]`, the “activity change, negative = inhibition” value was -0.0578%.
With `NCCCCCCN` the “activity change, negative = inhibition” value was -3.83%.
`O=Cc1ccc(C(=O)O)cc1` was tested, and the “activity change, negative = inhibition” value was 4.71%.
With `CCN(C(=O)N(CC)c1ccccc1)c1ccccc1` the “activity change, negative = inhibition” value was -0.375%.
With `COc1cccc2sc(N)nc12` the “activity change, negative = inhibition” value was 1.81%.
In the case of `NC(N)=S`, the “activity change, negative = inhibition” value is reported as -5.88%.
With `Cc1cccc(C)c1O` the “activity change, negative = inhibition” value was -1.17%.
For `CC(=O)OCc1ccco1`, the “activity change, negative = inhibition” value was 8.68%.

— PubChem BioAssay (NCATS)
% is set by controls: 0 for no effect and ±100 for the full control effect.
